Results published in PubChem BioAssay (NCATS).
Results filed as inconclusive are left out. The source made the active and inactive calls. Unless noted, calls come from the whole dose curve; as a rule, active = well fitted curve in either direction with a large enough effect (not every such curve was filed as active); inconclusive = small, poorly fitted or top-dose-only effect, or another doubt; inactive = flat fitted curve, though single readings scatter.

How the values were obtained:
[1] = system: HIV-1 nucleocapsid protein NCp7 (binding to TG oligonucleotide); assay: HIV Nucleocapsid (AID 346; call rule not given here;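 note: potency is the fitted concentration of half-maximal effect; potency is for inhibitors that block NC binding and lower polarization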); conditions: HIV-1 NC / fluorescein-TGTGTGTG probe, fluorescence polarization
Outline: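 Fluorescence polarization readout: labelled TG4xF oligo (10 nM) with 100 nM nucleocapsid protein, high-salt (250mM NaCl) Hepes pH 7.5 buffer containing zinc and fresh reducing agents. Compounds added by pin tool; incubation 1 hr, room temperature.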

[2] = target: Lysosomal acid glucosylceramidase (Homo sapiens) (UniProt P04062); assay: Glucocerebrosidase-p2 (AID 348; in the data active = potency below about 10 µM; note: potency is the fitted concentration of half-maximal effect); conditions: purified GBA, blue fluorogenic substrate, 40 min
Lysosomal acid glucosylceramidase (Homo sapiens), sequence (P04062 whole entry, looked up): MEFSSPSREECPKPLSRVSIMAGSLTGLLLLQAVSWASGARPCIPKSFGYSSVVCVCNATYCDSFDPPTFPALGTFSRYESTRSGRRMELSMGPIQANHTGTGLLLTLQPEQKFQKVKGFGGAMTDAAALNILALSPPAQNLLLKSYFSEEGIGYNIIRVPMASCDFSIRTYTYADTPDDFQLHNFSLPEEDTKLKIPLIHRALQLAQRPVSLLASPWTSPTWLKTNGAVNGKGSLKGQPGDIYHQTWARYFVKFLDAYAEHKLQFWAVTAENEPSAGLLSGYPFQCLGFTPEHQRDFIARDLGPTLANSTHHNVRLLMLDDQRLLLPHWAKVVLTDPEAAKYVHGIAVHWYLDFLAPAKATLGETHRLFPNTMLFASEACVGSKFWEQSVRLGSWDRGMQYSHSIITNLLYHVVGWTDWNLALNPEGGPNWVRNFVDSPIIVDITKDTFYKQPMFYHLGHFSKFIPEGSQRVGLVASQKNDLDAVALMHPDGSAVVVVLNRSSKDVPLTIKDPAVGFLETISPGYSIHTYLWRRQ
Outline: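 Compounds titrated from 0.6 nM upwards against 0.2 nM enzyme in pH 5.9 citric acid/KH2PO4, taurocholate, tween-20; blue fluorogenic substrate 80 uM, 40 min room temperature, stopped and read Ex 365/Em 440 for AC50.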

[3] = AP1 Signaling Pathway (AID 357);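 note: ME-180 reporter cells stimulated with EGF at its EC50 level; % is set by controls: 0 for no effect and ±100 for the full control effect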
Outline: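 A ratiometric CCF4 readout (405 nm excitation; 460 and 530 nm emission) quantified AP-1-driven beta-lactamase in ME-180 cells after 5 h with compound and EC50 EGF; AC50 values were derived for activators and inhibitors.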

[4] = target: Cytochrome P450 1A2 (Homo sapiens) (UniProt P05177); assay: p450-cyp1a2 (AID 410; calls by dose curve; note: potency is the fitted concentration of half-maximal effect;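 for activity change, negative = inhibition: -100% = full effect of reference inhibitor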)
Cytochrome P450 1A2 (Homo sapiens), sequence (P05177 whole entry, looked up): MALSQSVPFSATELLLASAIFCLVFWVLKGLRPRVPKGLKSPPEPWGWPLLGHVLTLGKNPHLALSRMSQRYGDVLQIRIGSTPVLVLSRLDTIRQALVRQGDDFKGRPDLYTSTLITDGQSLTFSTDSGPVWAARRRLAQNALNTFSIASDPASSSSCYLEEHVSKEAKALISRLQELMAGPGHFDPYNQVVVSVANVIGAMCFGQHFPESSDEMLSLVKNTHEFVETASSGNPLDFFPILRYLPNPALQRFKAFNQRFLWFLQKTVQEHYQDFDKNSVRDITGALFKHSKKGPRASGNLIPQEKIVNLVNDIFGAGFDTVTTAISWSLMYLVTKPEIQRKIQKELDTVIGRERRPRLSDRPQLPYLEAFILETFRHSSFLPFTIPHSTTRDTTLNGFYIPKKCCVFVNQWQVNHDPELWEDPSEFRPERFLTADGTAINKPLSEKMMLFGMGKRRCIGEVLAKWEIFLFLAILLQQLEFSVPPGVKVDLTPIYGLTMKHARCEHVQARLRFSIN
Outline: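 Luminescent readout of luciferin formed from Luciferin-ME by human CYP1A2; data normalized against complete inhibition by 57 uM furafylline. Enzyme 20nM, substrate 100uM at Km, 100mM KPO4 buffer, 60 min reaction at room temperature.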

[5] = Stat Signaling Pathway (AID 446);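 note: ME-180 cervical cancer cells given 40 pM IL-6 alongside compound; SIE-controlled beta-lactamase reporter measured as 460/530 nm FRET emission ratio; % is set by controls: 0 for no effect and ±100 for the full control effect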
Outline: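 Reporter line: ME-180 cervical carcinoma, SIE-beta-lactamase. Treatment: compound with 40 pM IL-6, 5 hrs, 37 C, in low-serum OPTI-MEM with 10 mM HEPES pH 7.3. Detection: 460/530 nm fluorescence.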

[6] = target: Glucocorticoid receptor (Homo sapiens) (UniProt P04150); assay: GR-EFC Redistribution (AID 451; calls by dose curve; note: potency is the fitted concentration of half-maximal effect); conditions: CHO-K1 GR-EFC translocation, beta-gal luminescence, 2 h
Glucocorticoid receptor (Homo sapiens), sequence (P04150 whole entry, looked up, the tested form may be a part): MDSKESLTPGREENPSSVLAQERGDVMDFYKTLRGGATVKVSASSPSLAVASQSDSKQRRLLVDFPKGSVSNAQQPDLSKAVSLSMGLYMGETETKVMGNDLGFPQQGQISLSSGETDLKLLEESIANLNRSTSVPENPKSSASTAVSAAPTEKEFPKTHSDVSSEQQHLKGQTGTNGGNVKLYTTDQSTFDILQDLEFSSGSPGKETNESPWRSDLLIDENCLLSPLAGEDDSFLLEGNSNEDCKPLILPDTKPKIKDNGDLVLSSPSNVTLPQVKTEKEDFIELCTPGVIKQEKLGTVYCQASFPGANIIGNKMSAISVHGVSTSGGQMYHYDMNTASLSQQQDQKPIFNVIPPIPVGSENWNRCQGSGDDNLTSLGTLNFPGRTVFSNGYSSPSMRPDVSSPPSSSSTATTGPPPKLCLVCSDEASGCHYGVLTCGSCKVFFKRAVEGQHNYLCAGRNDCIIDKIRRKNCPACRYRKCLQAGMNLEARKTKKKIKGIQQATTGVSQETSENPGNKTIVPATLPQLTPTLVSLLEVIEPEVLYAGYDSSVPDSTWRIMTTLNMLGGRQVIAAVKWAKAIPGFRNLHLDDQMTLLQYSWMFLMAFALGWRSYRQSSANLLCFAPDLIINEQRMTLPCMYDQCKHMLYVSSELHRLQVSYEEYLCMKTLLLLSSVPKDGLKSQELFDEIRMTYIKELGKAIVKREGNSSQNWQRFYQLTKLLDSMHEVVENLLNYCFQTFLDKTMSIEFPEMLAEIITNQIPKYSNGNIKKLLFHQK
Outline: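 CHO-K1 cells expressing nuclear EA and GR-ED fragments of b-gal; compounds titrated up to 46 uM final, 2 h at 37 C. GR nuclear translocation read as complemented b-gal luminescence after 1 h RT detection.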

[7] = target: Mitogen-activated protein kinase 10 (Mus musculus) (UniProt Q61831); assay: JNK3 AlphaScreen Assay (AID 530);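 note: kinase came from lysate of stimulated human HepG2 cells; signal reports phosphorylation of biotinylated GST-cJun 1-79 at Ser73 with 10 µM ATP; % is set by controls: 0 for no effect and ±100 for the full control effect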
Outline: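 Pre-activated (IL-1β/TNFα) JNK3 in HepG2 lysates phosphorylates biotin-GST-cJun(1-79), 10 uM ATP; anti-phospho-cJun(Ser73) AlphaScreen read at room temperature, pH 7.6 Tris buffer. Compounds pre-incubated 15 min as titrations.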

[8] = target: 3',5'-cyclic-AMP phosphodiesterase 4B (Homo sapiens) (UniProt Q07343); assay: qHTS Assay for Inhibitors of PDE-IV (AID 607; active = well fitted activation curve with a large enough effect in the main read-out, with a control signal flat, not every such curve was filed as active; note: % of control where 0% means no effect)
3',5'-cyclic-AMP phosphodiesterase 4B (Homo sapiens), sequence (Q07343 whole entry, looked up): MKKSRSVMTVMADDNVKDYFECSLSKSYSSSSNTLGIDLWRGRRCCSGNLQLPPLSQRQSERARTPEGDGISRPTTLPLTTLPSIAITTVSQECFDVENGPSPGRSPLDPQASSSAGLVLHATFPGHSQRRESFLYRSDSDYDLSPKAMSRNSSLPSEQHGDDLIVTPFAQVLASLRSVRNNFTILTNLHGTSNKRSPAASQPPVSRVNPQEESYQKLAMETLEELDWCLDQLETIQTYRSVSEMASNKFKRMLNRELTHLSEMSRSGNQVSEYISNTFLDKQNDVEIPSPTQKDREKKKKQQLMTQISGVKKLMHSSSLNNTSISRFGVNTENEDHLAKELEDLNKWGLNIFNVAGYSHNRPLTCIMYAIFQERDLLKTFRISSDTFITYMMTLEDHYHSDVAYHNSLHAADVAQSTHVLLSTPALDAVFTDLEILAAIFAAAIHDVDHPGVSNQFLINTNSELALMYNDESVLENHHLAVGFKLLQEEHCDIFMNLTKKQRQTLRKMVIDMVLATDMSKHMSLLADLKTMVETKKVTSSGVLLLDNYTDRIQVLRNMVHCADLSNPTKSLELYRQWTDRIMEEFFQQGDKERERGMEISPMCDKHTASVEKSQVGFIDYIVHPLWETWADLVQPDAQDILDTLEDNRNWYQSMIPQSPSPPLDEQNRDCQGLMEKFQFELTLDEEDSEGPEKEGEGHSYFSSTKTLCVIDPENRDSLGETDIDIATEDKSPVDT
Outline: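 Cell-based read-out of cAMP via a modified cyclic nucleotide-gated channel and membrane potential dye (535/590 nm) in HEK293 cells expressing PDE4 endogenously. Compounds tested up to 22.9 uM final; 100 uM RO 20-1724 reference.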

[9] = target: Cytochrome P450 2C9 (Homo sapiens) (UniProt P11712); assay: qHTS Assay for Inhibitors and Substrates of Cytochrome P450 2C9 (AID 883; active = well fitted curve in the direction sought with a large enough effect; an effect the other way counts as inactive or inconclusive; note: potency is the fitted concentration of half-maximal effect; nearly all actives have a fitted effect of over 60% in size)
Cytochrome P450 2C9 (Homo sapiens), sequence (P11712 whole entry, looked up): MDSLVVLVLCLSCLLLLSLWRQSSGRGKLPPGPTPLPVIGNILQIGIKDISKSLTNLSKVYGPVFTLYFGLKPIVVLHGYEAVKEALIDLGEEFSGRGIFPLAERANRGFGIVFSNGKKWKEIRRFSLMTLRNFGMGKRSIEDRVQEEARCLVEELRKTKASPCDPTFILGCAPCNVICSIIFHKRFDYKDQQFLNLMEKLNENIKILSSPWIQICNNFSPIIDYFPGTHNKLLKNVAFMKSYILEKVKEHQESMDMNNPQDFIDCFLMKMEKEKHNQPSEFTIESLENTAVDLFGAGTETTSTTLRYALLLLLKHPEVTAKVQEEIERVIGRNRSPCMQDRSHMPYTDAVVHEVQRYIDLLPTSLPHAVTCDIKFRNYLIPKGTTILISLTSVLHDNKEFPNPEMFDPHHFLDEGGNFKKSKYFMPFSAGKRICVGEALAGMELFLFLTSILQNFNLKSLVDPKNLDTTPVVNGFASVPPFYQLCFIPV
Outline: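 Human CYP2C9 (10nM) with Luciferin-H at 100uM (its KM) in 25mM KPO4; compound preincubated 10 min at 37C, then NADPH regeneration for 60 min at 37C. Luciferin read by luminescence after detection reagent; normalized to 57uM sulphaphenazole as full inhibition.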

[10] = target: Cytochrome P450 3A4 (Homo sapiens) (UniProt P08684); assay: qHTS Assay for Activators of Cytochrome P450 3A4 (AID 885; active = well fitted curve in the direction sought with a large enough effect; an effect the other way counts as inactive or inconclusive; note: nearly all actives have a fitted effect of over 65% in size)
Cytochrome P450 3A4 (Homo sapiens), sequence (P08684 whole entry, looked up): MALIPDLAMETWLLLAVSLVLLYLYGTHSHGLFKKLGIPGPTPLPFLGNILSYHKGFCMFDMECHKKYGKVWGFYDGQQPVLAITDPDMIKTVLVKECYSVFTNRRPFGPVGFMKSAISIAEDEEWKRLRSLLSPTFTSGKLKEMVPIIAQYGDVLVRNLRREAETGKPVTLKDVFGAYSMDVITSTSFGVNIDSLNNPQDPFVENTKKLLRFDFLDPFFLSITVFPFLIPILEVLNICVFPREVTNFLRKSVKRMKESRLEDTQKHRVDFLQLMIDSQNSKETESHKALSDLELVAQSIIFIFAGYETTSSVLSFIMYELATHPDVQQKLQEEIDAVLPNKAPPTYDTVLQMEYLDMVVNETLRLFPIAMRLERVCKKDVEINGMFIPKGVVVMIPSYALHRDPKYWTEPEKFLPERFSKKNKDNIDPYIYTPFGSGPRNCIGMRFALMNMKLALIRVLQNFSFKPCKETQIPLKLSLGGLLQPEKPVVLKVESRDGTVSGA
Outline: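 Signal was normalized against complete inhibition by 57 uM ketoconazole. The reaction used 20nM CYP3A4 with 25uM Luciferin-PPXE, 10-min compound preincubation and a 60-min NADPH-supported step at RT.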

[11] = qHTS Assay for Lipid Storage Modulators (AID 1519; calls by dose curve); conditions: Drosophila S3 cells, BODIPY lipid droplet/cell ratio, laser cytometry, cells loaded with oleic acid; for activity change, negative = inhibition: at 57.5 µM (top of the series)
Outline: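 Cells seeded at 5,000 per well were treated with compounds over a concentration series and loaded with oleic acid (400 uM, as added). Lipid droplet fluorescence (488 nm excitation, 500-530 nm channel) was read by laser-scanning cytometry and normalized to 20 uM Triacsin C.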

[12] = Primary qHTS for small molecule stabilizers of the endoplasmic reticulum resident proteome: Secreted ER Calcium Modulated Protein (SERCaMP) assay (AID 1508630; active = well fitted curve in the direction sought with a large enough effect; an effect the other way counts as inactive or inconclusive; note: % is set by controls: 0 for no effect and ±100 for the full control effect)
Outline: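 GLuc-SERCaMP-expressing SH-SY5Y cells, pretreated 16 h with compound, are challenged with thapsigargin to empty ER calcium stores; after 4 h, coelenterazine is added directly to the medium and luminescence is imaged.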

[13] = NFAT Signaling Pathway (AID 444); conditions: Jurkat NFAT-bla M1, carbachol, beta-lactamase ratio, 5 h; at 7.69 µM (top of the series)
Outline: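 Jurkat cells with NFAT-driven β-lactamase reporter and co-expressed M1 receptor, stimulated with carbachol (final 1 uM, ~EC50), compound titration, 5 h at 37 °C. CCF4 loaded 1 h at RT; 460/530 nm ratio gave %activity and AC50.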

[14] = target: Cytochrome P450 3A4 (Homo sapiens) (UniProt P08684); assay: qHTS Assay for Inhibitors and Substrates of Cytochrome P450 3A4 (AID 884; active = well fitted curve in the direction sought with a large enough effect; an effect the other way counts as inactive or inconclusive; note: % is set by controls: 0 for no effect and ±100 for the full control effect; nearly all actives have a fitted effect of over 50% in size)
Outline: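 20 nM human CYP3A4 with 25 uM Luciferin-PPXE (at KM) in 200 mM KPO4, preincubated 10 min with compound; NADPH regeneration started a 60 min RT reaction. Luciferin detected by luminescence, normalized to 57 uM ketoconazole as full inhibition.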

[15] = target: Glucocorticoid receptor (Homo sapiens) (UniProt P04150); assay: GR-GFP Redistribution (AID 450;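 active = compounds whose dose series gives a full or clear partial fitted curve of increased nuclear translocation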; note: potency is the fitted concentration of half-maximal effect); conditions: U2OS GR-GFP nuclear translocation, laser cytometry, 2 h
[16] = target: Ubiquitin carboxyl-terminal hydrolase 1 (Homo sapiens) (UniProt O94782); assay: Inhibitors of USP1/UAF1: Pilot qHTS (AID 504865; active = well fitted curve in the direction sought with a large enough effect; an effect the other way counts as inactive or inconclusive;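 note: rhodamine fluorescence freed from ubiquitin-rhodamine substrate followed over time; top concentration of the series differs between compounds; % is set by controls: 0 for no effect and ±100 for the full control effect; nearly all actives have a fitted effect of over 35% in size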)
Ubiquitin carboxyl-terminal hydrolase 1 (Homo sapiens), sequence (O94782 whole entry, looked up): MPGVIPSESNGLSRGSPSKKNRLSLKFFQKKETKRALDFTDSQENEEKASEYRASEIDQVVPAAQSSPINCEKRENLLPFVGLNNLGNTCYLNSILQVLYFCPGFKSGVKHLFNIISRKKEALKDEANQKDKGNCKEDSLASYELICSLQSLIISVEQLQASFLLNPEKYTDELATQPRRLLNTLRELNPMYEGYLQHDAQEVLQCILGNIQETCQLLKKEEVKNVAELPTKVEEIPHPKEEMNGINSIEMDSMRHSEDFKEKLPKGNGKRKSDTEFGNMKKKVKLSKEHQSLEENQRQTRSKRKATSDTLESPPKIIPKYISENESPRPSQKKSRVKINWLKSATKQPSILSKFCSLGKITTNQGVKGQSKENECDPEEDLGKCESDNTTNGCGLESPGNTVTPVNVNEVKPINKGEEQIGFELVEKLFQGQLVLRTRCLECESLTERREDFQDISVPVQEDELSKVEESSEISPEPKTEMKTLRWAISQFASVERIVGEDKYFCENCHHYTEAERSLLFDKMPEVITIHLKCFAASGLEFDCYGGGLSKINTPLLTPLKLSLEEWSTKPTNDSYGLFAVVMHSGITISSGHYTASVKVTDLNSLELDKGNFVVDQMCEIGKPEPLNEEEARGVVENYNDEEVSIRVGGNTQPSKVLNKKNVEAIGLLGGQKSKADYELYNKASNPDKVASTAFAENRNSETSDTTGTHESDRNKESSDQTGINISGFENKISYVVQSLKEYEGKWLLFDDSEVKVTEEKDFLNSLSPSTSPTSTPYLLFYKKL
Outline: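 1nM USP1/UAF1 + cpd, 15 min RT; start w/ Ub-Rho 150nM final; kinetic FL 480/540 nm, 6 reads q60 s. Buffer 50mM HEPES pH 7.8, 0.5mM EDTA, 1mM TCEP, 0.01% Tween-20, 0.1 mg/ml BSA.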

[17] = measured here: cell count channel max response
[18] = measured here: lipid channel max response

Structure (SMILES)	Potency [1]	Potency [2]	outcome [3]	Potency [4]	outcome [5]	Potency [6]	outcome [7]	Potency [8]	Potency [9]	Potency [10]	activity change, negative = inhibition [11]	max response [11, 17]	max response [11, 18]	outcome [12]	activity change, negative = inhibition [13]	Potency [14]	Potency [15]	Potency [16]
COCC(=O)N1CCC2(CCCN(Cc3ccncc3)C2)CC1	> 20 µM (inactive)	> 11.4 µM (inactive)	inactive	inactive	inactive	> 46 µM (inactive)	inactive	inactive	5.01 µM (active)	inactive	5.89% (inactive)	12.2%	21.3%	inactive	–	–	–	–
CC(C)CN1CCC2(CC1)CCN(C(=O)Oc1ccccc1)CC2	> 20 µM (inactive)	> 11.4 µM (inactive)	inactive	inactive	inactive	> 46 µM (inactive)	inactive	inactive	–	–	3.6% (inactive)	-4.31%	1.23%	inactive	–	–	–	–
Cc1noc(C)c1C(=O)N1CCC[C@@]2(CCN(CC(C)C)C2)C1	> 20 µM (inactive)	> 11.4 µM (inactive)	inactive	–	–	> 46 µM (inactive)	inactive	inactive	–	–	5.3% (inactive)	6.03%	15.4%	inactive	12.5% (inactive)	–	–	–
CS(=O)(=O)N1CCC2(CC1)CN(Cc1ccncc1)C2	–	> 11.4 µM (inactive)	inactive	inactive	inactive	> 46 µM (inactive)	inactive	inactive	–	inactive	4.09% (inactive)	21.7%	27.2%	inactive	6.37% (inactive)	–	–	–
O=C(Oc1ccccc1)N1CCC2(CCN(Cc3ccccc3)CC2)CC1	–	> 11.4 µM (inactive)	inactive	inactive	–	> 46 µM (inactive)	inactive	inactive	–	–	2.23% (inactive)	2.36%	6.48%	inactive	–	inactive	–	–
O=C(O)C1=CCCN(CCOC(c2ccc(C(F)(F)F)cc2)c2ccc(C(F)(F)F)cc2)C1	–	–	–	–	–	> 46 µM (inactive)	–	inactive	2.51 µM (active)	inactive	–	–	–	inactive	–	–	> 46 µM (inactive)	inactive
CN1CCC2(CC1)CCN(C(=O)c1ccco1)CC2	> 20 µM (inactive)	> 11.4 µM (inactive)	inactive	–	inactive	> 46 µM (inactive)	inactive	inactive	–	–	1.82% (inactive)	21.1%	24.5%	inactive	–	–	–	–
N#Cc1cccc(NC(=O)N2CC3(CCN(C(=O)Oc4ccccc4)CC3)C2)c1	–	> 11.4 µM (inactive)	inactive	15.8 µM (active)	inactive	> 46 µM (inactive)	inactive	inactive	–	–	1.56% (inactive)	-4.33%	2.3%	inactive	17.6% (inactive)	inactive	–	–
